Measured values published in PubChem BioAssay (NCATS).
Inconclusive results are not listed. Entries that show only a call come without a potency. Calls of active or inactive are those of the source. The call rests on the fitted dose curve; in most records, active means well fitted curve in the direction sought with a large enough effect; inconclusive means small, poorly fitted or top-dose-only effect, or another doubt; inactive means no such curve, though single readings can be large; an effect the other way counts as inactive or inconclusive. Square brackets hold non-standard residues; d marks the D form. Peptide text beside a SMILES is read from it. ξ: configuration not given here. ξPhe(βξ-Me) = CC(c1ccccc1)C(N)C(=O)O; GABA = NCCCC(=O)O

target: Aldehyde dehydrogenase, mitochondrial (Homo sapiens) (UniProt P05091); test: qHTS for Inhibitors of the Aldehyde Dehydrogenase Family (ALDH2) Primary screen (AID 2061308); conditions: ALDH2 enzyme inhibition qHTS, 1536-well; series mostly up to 56 µM; further: nearly all actives have a fitted effect of over 55% in size

| Structure (SMILES) | Potency | activity change, negative = inhibition |
| --- | --- | --- |
| C[C@H](Oc1ccc(S(C)(=O)=O)cc1C(=O)N1CCN(c2ncc(C(F)(F)F)cc2F)CC1)C(F)(F)F | inactive |  |
| CC1=CC[C@@]2(C)CC[C@@](O)(C(C)C)[C@@H]2[C@@H](O)C1 | inactive |  |
| CC1=CC(=O)CC(C)(CO[C@@H]2O[C@H](CO)[C@@H](O)[C@H](O)[C@H]2O)C1(O)/C=C/C(C)=C/C(=O)O (stereo partly drawn) | inactive |  |
| C[C@H]1CCN2C[C@]34C[C@@]5(C(=O)Nc6c5ccc5c6OC=CC(C)(C)O5)C(C)(C)C3C[C@]12C(=O)N4C (stereo partly drawn) | inactive |  |
| O=C(O)[C@H]1CCCC[C@H]1C(=O)N1CCc2ccccc2[C@H]1CN1C(=O)c2ccccc2C1=O | inactive |  |
| C[C@@H]1CC[C@]2(C(=O)O[C@@H]3O[C@H](CO[C@@H]4O[C@H](CO)[C@@H](O[C@@H]5O[C@@H](C)[C@H](O)[C@@H](O)[C@H]5O)[C@H](O)[C@H]4O)[C@@H](O)[C@H](O)[C@H]3O)CC[C@]3(C)C(=CCC4[C@@]5(C)C[C@@H](O)[C@H](O)[C@@](C)(CO)C5CC[C@]43C)C2[C@H]1C (stereo partly drawn) | inactive |  |
| C[C@@H]1O[C@@H](O[C@H]2[C@H](OC(=O)[C@]34CCC(C)(C)C[C@H]3C3=CCC5[C@@]6(C)CC[C@H](O[C@@H]7O[C@H](CO[C@@H]8OC[C@H](O)[C@H](O)[C@H]8O)[C@@H](O)[C@H](O)[C@H]7O)C(C)(C)C6CC[C@@]5(C)[C@]3(C)C[C@H]4O)OC[C@@H](O)[C@@H]2O)[C@H](O)[C@H](O)[C@H]1O[C@@H]1OC[C@H](O)[C@H](O[C@@H]2OC[C@@H](O)[C@H](O)[C@H]2O)[C@H]1O (stereo partly drawn) |  | 2.19% [at 11.2 µM] (inactive) |
| CC1C2=CC(=O)OC2(O)CC2C1C(O)CC1C(C)(CO)CCCC21C (stereo not drawn) | inactive |  |
| Cc1ccccc1-n1c([C@H](C)Nc2nc(N)nc3nc[nH]c23)nc2cccc(C)c2c1=O | inactive |  |
| C=C1CCC2C(C)(C)C(O)CCC2(C)C1CCC(C)CCOC(C)=O (stereo not drawn) | inactive |  |
| CC(O)/C=C/C1C(C)C(O[C@@H]2O[C@H](CO)[C@@H](O)[C@H](O)[C@H]2O)C(O)CC1(C)C (stereo partly drawn) | inactive |  |
| CC1(C)CC[C@]2(C(=O)O[C@@H]3O[C@H](CO[C@@H]4O[C@H](CO)[C@@H](O)[C@H](O)[C@H]4O)[C@@H](O)[C@H](O[C@@H]4O[C@H](CO)[C@@H](O)[C@H](O)[C@H]4O)[C@H]3O)CC[C@]3(C)C(=CCC4[C@@]5(C)CC[C@H](O[C@@H]6OC[C@@H](O)[C@H](O)[C@H]6O)[C@@](C)(C(=O)O)C5CC[C@]43C)[C@@H]2C1 (stereo partly drawn) | inactive |  |
| C/C(=C\CO)CC/C=C(\C)C(=O)O[C@@H]1O[C@H](CO)[C@@H](O)[C@H](O)[C@H]1O | inactive |  |

target: Retinaldehyde dehydrogenase 3 (Homo sapiens) (UniProt P47895); test: qHTS for Inhibitors of the Aldehyde Dehydrogenase Family (ALDH1A3) Primary screen (AID 2061315); conditions: ALDH inhibition qHTS; series mostly up to 56 µM

| Structure (SMILES) | Potency | activity change, negative = inhibition |
| --- | --- | --- |
| O=C(O)Cc1cn([C@@H]2O[C@H](CO)[C@@H](O)[C@H](O)[C@H]2O[C@@H]2O[C@H](CO)[C@@H](O)[C@H](O)[C@H]2O)c2ccccc12 | inactive |  |
| C/C(=C\CCC(C)CCO)C(=O)O[C@@H]1[C@@H](O)[C@H](OC2OC=C(C(=O)O)C3CCC(C)(O)C23)O[C@H](CO)[C@H]1O (stereo partly drawn) | inactive |  |
| C[C@@H]1CC[C@@]2(OC1)O[C@H]1C[C@H]3[C@@H]4CC=C5C[C@@H](O)CC[C@]5(C)[C@H]4CC[C@]3(C)[C@H]1[C@@H]2C | inactive |  |
| COc1ccc(-n2c(SCC#N)nc3sc4c(c3c2=O)CCCC4)cc1 | inactive |  |
| COc1cc(C/C(=C/NC(C)=O)N(CC(=O)Cc2ccccc2)C(C)=O)cc2c1OCO2 | inactive |  |
| COC(=O)c1cc(OC)cc(OC)c1C(=O)c1c(OC)cc2c(c1O)C1CCCC(C)(O2)O1 (stereo not drawn) | inactive |  |
| OC[C@@]1(O)CO[C@@H](OC[C@H]2O[C@@H](OCc3ccccc3)[C@H](O)[C@@H](O)[C@@H]2O)[C@@H]1O | inactive |  |
| COc1c2cc(c(O)c1OC)-c1cc(ccc1O)CCC(O)CCCC2 (stereo not drawn) | inactive |  |
| CC1=C2C[C@@]3(C)[C@@H](CCC[C@@H]3C)C[C@@]2(O)OC1=O | inactive |  |
| COc1ccccc1[C@@H]1C2=C(CC(C)(C)CC2=O)Nc2n[nH]c(C(F)(F)F)c21 | inactive |  |
| COc1cc(C(=O)OC[C@@]2(O)CO[C@@H](O[C@H]3[C@H](Oc4ccc(C(=O)O)cc4OC)O[C@H](CO)[C@@H](O)[C@@H]3O)[C@@H]2O)ccc1O | inactive |  |
| CCCCC(=O)N(Cc1ccc(-c2ccccc2-c2nn[nH]n2)cc1)C(C(=O)O)C(C)C (stereo not drawn) | inactive |  |
| CC1NC(=O)CCCNC(=O)C(Cc2c[nH]c3ccccc23)NC(=O)C(C)NC(=O)C(C(C)C)NC(=O)C(C(C)c2ccccc2)NC(=O)C(C(C)C)NC1=O (stereo not drawn) (cyclo([GABA]AV[ξPhe(βξ-Me)]VAW); configuration not given here) | inactive |  |
| C/C=C/C=C/C1=C2C(=O)C3(C)C4C(C(=O)CC(O)/C=C/C)=C(O1)C1(C)C2C2(C)OC1(O)C4(C)OC23O (stereo not drawn) | inactive |  |
| CC12CC34CC(O)C5C(CO)(CO)CC(=O)CC5(C)C3CC1C2C4 (stereo not drawn) | inactive |  |
| CC(CCC1C(C(=O)O)=CC(=O)CC1(C)C)O[C@@H]1O[C@H](CO)[C@@H](O)[C@H](O)[C@H]1O (stereo partly drawn) | inactive |  |
| CC(C)(C)OC(=O)c1ncn2c1C(C)(C)Nc1ccccc1-2 | inactive |  |
| C=C1CC[C@@H]2[C@@](C)(CO[C@@H]3O[C@H](CO)[C@@H](O)[C@H](O)[C@H]3O)[C@H](O)CC[C@@]2(C)[C@@H]1CC/C(C)=C/CO[C@@H]1O[C@H](CO)[C@@H](O)[C@H](O)[C@H]1O | inactive |  |
| C[C@@H]1O[C@@H](OC[C@H]2O[C@@H](OC(CCCCc3ccc(O)cc3)CCc3ccc(O)cc3)[C@H](O)[C@@H](O)[C@@H]2O)[C@H](O)[C@H](O)[C@H]1O (stereo partly drawn) | inactive |  |
| CC1(C)S[C@@H]2[C@H](NC(=O)[C@H](N)c3ccc(O)cc3)C(=O)N2[C@H]1C(=O)O | inactive |  |

| Structure (SMILES) | Potency | activity change, negative = inhibition |
| --- | --- | --- |
| Cn1c(=O)c2nc(/C=C/c3cccc(Cl)c3)n(C)c2n(C)c1=O | inactive |  |
| NCCCNc1ccc(Nc2nccc(Nc3cc(C4CC4)[nH]n3)n2)cc1 | inactive |  |
| CC1(C)CCCC2(C)c3c4c(c(=O)oc(=O)c3=CCC12)=CCC1C(C)(C)CCCC41C (stereo not drawn) | inactive |  |
| CC(=O)O[C@@H]1C[C@@]23C[C@@]24CC[C@H](OC2OC[C@@H](O)[C@H](O)[C@H]2O)C(C)(C)[C@@H]4CC[C@H]3[C@]2(C)CC3OC4(C[C@@H](C)C3[C@@]12C)OCC1(C)OC14 (stereo partly drawn) | inactive |  |
| CC1OC(OCC2OC(OC3CCC4(C)C(CCC5(C)C4CC=C4C6CC(C)(C)CCC6(C(=O)OC6OC(CO)C(O)C(O)C6O)CCC45C)C3(C)CO)C(O)C(O)C2O)C(O)C(O)C1O (stereo not drawn) | inactive |  |
| Cc1cccc(/C=N/Nc2cc(N3CCOCC3)n3nc(-c4ccncc4)cc3n2)c1 | inactive |  |
| C[C@@H]1O[C@@H](O[C@@H]2[C@@H](O)[C@H](O[C@H]3[C@H](O[C@H]4CC[C@@]5(C)C(CC[C@]6(C)C5CC=C5[C@@H]7CC(C)(C)CC[C@]7(C(=O)O[C@@H]7O[C@H](CO)[C@@H](O)[C@H](O)[C@H]7O[C@@H]7O[C@@H](C)[C@H](O[C@@H]8O[C@@H](C)[C@H](O)[C@@H](O)[C@H]8O)[C@@H](O)[C@H]7O)CC[C@]56C)[C@@]4(C)CO)O[C@H](C(=O)O)[C@@H](O)[C@@H]3O)O[C@H](CO)[C@H]2O)[C@H](O)[C@H](O)[C@H]1O (stereo partly drawn) |  | -3.36% [at 11.2 µM] (inactive) |
| C[C@H](Oc1ccc(S(C)(=O)=O)cc1C(=O)N1CCN(c2ncc(C(F)(F)F)cc2F)CC1)C(F)(F)F | inactive |  |
| CC1=CC[C@@]2(C)CC[C@@](O)(C(C)C)[C@@H]2[C@@H](O)C1 | inactive |  |
| CC1=CC(=O)CC(C)(CO[C@@H]2O[C@H](CO)[C@@H](O)[C@H](O)[C@H]2O)C1(O)/C=C/C(C)=C/C(=O)O (stereo partly drawn) | inactive |  |
| C[C@H]1CCN2C[C@]34C[C@@]5(C(=O)Nc6c5ccc5c6OC=CC(C)(C)O5)C(C)(C)C3C[C@]12C(=O)N4C (stereo partly drawn) | inactive |  |
| O=C(O)[C@H]1CCCC[C@H]1C(=O)N1CCc2ccccc2[C@H]1CN1C(=O)c2ccccc2C1=O | inactive |  |
| C[C@@H]1CC[C@]2(C(=O)O[C@@H]3O[C@H](CO[C@@H]4O[C@H](CO)[C@@H](O[C@@H]5O[C@@H](C)[C@H](O)[C@@H](O)[C@H]5O)[C@H](O)[C@H]4O)[C@@H](O)[C@H](O)[C@H]3O)CC[C@]3(C)C(=CCC4[C@@]5(C)C[C@@H](O)[C@H](O)[C@@](C)(CO)C5CC[C@]43C)C2[C@H]1C (stereo partly drawn) | inactive |  |
| C[C@@H]1O[C@@H](O[C@H]2[C@H](OC(=O)[C@]34CCC(C)(C)C[C@H]3C3=CCC5[C@@]6(C)CC[C@H](O[C@@H]7O[C@H](CO[C@@H]8OC[C@H](O)[C@H](O)[C@H]8O)[C@@H](O)[C@H](O)[C@H]7O)C(C)(C)C6CC[C@@]5(C)[C@]3(C)C[C@H]4O)OC[C@@H](O)[C@@H]2O)[C@H](O)[C@H](O)[C@H]1O[C@@H]1OC[C@H](O)[C@H](O[C@@H]2OC[C@@H](O)[C@H](O)[C@H]2O)[C@H]1O (stereo partly drawn) |  | 8.01% [at 11.2 µM] (inactive) |
| CC1C2=CC(=O)OC2(O)CC2C1C(O)CC1C(C)(CO)CCCC21C (stereo not drawn) | inactive |  |
| Cc1ccccc1-n1c([C@H](C)Nc2nc(N)nc3nc[nH]c23)nc2cccc(C)c2c1=O | inactive |  |
| C=C1CCC2C(C)(C)C(O)CCC2(C)C1CCC(C)CCOC(C)=O (stereo not drawn) | inactive |  |
| CC(O)/C=C/C1C(C)C(O[C@@H]2O[C@H](CO)[C@@H](O)[C@H](O)[C@H]2O)C(O)CC1(C)C (stereo partly drawn) | inactive |  |
| CC1(C)CC[C@]2(C(=O)O[C@@H]3O[C@H](CO[C@@H]4O[C@H](CO)[C@@H](O)[C@H](O)[C@H]4O)[C@@H](O)[C@H](O[C@@H]4O[C@H](CO)[C@@H](O)[C@H](O)[C@H]4O)[C@H]3O)CC[C@]3(C)C(=CCC4[C@@]5(C)CC[C@H](O[C@@H]6OC[C@@H](O)[C@H](O)[C@H]6O)[C@@](C)(C(=O)O)C5CC[C@]43C)[C@@H]2C1 (stereo partly drawn) | inactive |  |
| C/C(=C\CO)CC/C=C(\C)C(=O)O[C@@H]1O[C@H](CO)[C@@H](O)[C@H](O)[C@H]1O | inactive |  |
